# Laboratory results taken from a collection of fitness landscapes (doi:10.1038/s41467-024-54723-y).
# The full ranking holds about 18,000 sequences; the median of “TetR repression strength (sort-seq, GFP reporter)” is about 0.23, and the highest 2% start at about 0.68. The sample as a whole holds a higher share of the highest values than the screen did.
# Target: TetR (class B, Tn10) (UniProt P04483)
# Assay: TetR repression strength (sort-seq, GFP reporter) (relative to tetO2 = 1); higher = stronger repression
# Settings: E. coli
# Summary of the method: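 Repression strength was calculated by subtracting the read-weighted mean bin from the top bin index plus one and dividing by the unaltered operator's value. The plasmid library was low-copy in E. coli SIG10-MAX, with eight randomized operator positions between a constitutive promoter and sfGFP and constitutive TetR. Cultures grew 5 h at 37 °C in LB containing 50 µg/mL chloramphenicol before 10^6 cells were sorted by FACS into 13 fluorescence bins, each sequenced on Illumina. Three independent transformations were averaged for members having ≥30 reads in all replicates and a CV ≤0.5.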
# TetR (class B, Tn10), sequence (P04483 whole entry): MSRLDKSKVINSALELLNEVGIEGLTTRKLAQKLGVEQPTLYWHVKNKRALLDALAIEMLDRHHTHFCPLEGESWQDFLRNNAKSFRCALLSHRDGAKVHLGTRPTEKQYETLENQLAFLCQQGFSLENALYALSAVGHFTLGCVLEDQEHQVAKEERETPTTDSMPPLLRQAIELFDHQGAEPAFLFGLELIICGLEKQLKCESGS
row,Sequence,TetR repression strength
1,TCCCCAAGAGTAGATGAGA,0.739
2,TCCCGGGTAGTGGTGGAGA,0.277
3,TCCCAGCAAGTAGGGGAGA,0.289
4,TCCCTTTTAGTTATAGAGA,0.231
5,TCCCAACAAGTCGCAGAGA,0.281
6,TCCCATACAGTGCGCGAGA,0.394
7,TCCCCCCGAGTACGTGAGA,0.839
8,TCCCGGTGAGTTGTCGAGA,0.355
9,TCCCTAGAAGTCCTAGAGA,0.0793
10,TCCCGGTCAGTCCTCGAGA,0.15
11,TCCCACTCAGTGCCAGAGA,0.287
12,TCCCACAAAGTCAGTGAGA,0.0709
13,TCCCGCTCAGTTATAGAGA,0.764
14,TCCCCGTCAGTAGGCGAGA,0.243
15,TCCCTATCAGTGTTTGAGA,0.767
16,TCCCGGGTAGTTACTGAGA,0.123
17,TCCCTTATAGTGGGGGAGA,0.161
18,TCCCTGGAAGTAATCGAGA,0.241
19,TCCCCGTGAGTGCATGAGA,0.122
20,TCCCAGTCAGTGGCGGAGA,0.205
21,TCCCTTTCAGTAGAGGAGA,1.01
22,TCCCCCTTAGTTGTCGAGA,0.307
23,TCCCAGTCAGTTGAAGAGA,0.858
24,TCCCGCATAGTAGGTGAGA,0.317
25,TCCCGGGGAGTTAATGAGA,0.944
26,TCCCGGAGAGTATGCGAGA,0.159

row,Sequence,TetR repression strength
1,TCCCATCCAGTCAAGGAGA,0.595
2,TCCCCAAAAGTAGATGAGA,0.081
3,TCCCTATCAGTGCCTGAGA,0.467
4,TCCCTTTGAGTAAGGGAGA,0.152
5,TCCCGTCTAGTAGTGGAGA,0.468
6,TCCCTAGTAGTGATCGAGA,0.37
7,TCCCGTTCAGTGATAGAGA,0.819
8,TCCCTTTGAGTCTATGAGA,0.804
9,TCCCGTGGAGTGCACGAGA,0.315
10,TCCCTCATAGTAAGAGAGA,0.291
11,TCCCGCTGAGTGCCAGAGA,0.341
12,TCCCCTGGAGTTTGGGAGA,0.286
13,TCCCGTCAAGTGGCCGAGA,0.152
14,TCCCTTTAAGTTCTCGAGA,0.271
15,TCCCGAACAGTGGGGGAGA,0.367
16,TCCCGCTAAGTAGGCGAGA,0.0386
17,TCCCTATCAGTTGAAGAGA,0.55
18,TCCCCAAAAGTGTGGGAGA,0.821
19,TCCCGTAGAGTCTCAGAGA,0.257
20,TCCCTAGAAGTTACTGAGA,0.18
21,TCCCATCTAGTGAGTGAGA,0.316
22,TCCCGACCAGTGCGGGAGA,0.222
23,TCCCTTAAAGTGAAGGAGA,0.097
24,TCCCGGTTAGTATGCGAGA,0.19
25,TCCCCTTCAGTACGAGAGA,0.251
26,TCCCATGGAGTCGGTGAGA,0.0966
